Common to all, as to experiment: MIB bead binding, log2 fold change vs DMSO (log2 ratio); higher = less competition (weaker engagement)
In one experiment the target is T1, ATG1 (UniProt Q5A649).
T1 sequence (whole entry): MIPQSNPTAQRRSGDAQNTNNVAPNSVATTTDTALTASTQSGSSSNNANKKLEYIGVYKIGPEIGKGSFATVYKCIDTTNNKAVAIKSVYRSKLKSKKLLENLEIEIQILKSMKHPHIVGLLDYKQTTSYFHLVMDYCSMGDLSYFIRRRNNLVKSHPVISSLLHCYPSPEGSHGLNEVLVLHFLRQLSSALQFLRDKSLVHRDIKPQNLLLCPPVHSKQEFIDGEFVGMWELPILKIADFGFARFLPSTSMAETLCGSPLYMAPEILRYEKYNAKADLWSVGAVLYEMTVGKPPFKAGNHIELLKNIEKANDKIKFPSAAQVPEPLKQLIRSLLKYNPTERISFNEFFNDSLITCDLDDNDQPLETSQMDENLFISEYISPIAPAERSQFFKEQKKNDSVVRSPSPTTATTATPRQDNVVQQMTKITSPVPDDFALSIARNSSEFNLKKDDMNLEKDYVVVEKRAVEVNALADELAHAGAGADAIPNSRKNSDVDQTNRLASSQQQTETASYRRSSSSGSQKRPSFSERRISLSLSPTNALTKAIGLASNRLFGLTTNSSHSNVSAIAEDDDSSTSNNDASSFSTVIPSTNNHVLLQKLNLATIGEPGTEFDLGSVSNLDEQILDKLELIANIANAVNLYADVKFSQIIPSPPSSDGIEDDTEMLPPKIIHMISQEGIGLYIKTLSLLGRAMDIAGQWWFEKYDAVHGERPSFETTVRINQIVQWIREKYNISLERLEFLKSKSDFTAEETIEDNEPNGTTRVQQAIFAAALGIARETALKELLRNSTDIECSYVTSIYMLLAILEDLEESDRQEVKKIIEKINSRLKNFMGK

The target in the next experiment is T2, PKC1 (UniProt P43057).
T2 sequence (whole entry): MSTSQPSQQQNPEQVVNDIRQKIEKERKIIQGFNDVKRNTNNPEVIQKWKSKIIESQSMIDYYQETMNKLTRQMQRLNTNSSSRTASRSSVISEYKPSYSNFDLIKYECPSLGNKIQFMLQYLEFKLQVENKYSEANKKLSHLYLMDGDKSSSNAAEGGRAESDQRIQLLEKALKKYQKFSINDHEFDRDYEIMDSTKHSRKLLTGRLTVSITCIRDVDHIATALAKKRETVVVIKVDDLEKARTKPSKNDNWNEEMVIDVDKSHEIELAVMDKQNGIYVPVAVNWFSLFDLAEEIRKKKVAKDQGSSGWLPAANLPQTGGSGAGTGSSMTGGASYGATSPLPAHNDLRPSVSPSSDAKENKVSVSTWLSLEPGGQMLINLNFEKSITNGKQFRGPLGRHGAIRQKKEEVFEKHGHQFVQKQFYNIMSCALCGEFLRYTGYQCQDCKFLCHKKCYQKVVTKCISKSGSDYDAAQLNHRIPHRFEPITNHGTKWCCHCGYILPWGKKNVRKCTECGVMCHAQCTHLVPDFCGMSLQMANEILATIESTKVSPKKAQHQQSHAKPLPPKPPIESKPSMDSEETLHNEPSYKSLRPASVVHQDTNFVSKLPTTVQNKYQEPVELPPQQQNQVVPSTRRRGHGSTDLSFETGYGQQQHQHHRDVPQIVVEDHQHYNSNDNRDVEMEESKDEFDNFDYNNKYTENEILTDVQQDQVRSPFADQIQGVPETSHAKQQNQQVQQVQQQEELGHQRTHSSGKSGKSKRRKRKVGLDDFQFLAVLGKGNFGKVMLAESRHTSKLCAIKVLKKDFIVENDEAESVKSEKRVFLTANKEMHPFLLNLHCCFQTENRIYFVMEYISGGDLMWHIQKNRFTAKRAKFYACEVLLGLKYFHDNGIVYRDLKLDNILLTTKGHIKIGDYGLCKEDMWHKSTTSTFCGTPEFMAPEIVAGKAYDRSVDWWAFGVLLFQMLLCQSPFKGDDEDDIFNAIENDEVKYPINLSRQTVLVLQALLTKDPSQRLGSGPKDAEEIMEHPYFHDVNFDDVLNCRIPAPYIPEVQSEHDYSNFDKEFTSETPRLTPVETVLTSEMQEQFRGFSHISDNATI

The target of a further experiment is T3, PKH2 (UniProt Q5A3P6).
T3 sequence (whole entry): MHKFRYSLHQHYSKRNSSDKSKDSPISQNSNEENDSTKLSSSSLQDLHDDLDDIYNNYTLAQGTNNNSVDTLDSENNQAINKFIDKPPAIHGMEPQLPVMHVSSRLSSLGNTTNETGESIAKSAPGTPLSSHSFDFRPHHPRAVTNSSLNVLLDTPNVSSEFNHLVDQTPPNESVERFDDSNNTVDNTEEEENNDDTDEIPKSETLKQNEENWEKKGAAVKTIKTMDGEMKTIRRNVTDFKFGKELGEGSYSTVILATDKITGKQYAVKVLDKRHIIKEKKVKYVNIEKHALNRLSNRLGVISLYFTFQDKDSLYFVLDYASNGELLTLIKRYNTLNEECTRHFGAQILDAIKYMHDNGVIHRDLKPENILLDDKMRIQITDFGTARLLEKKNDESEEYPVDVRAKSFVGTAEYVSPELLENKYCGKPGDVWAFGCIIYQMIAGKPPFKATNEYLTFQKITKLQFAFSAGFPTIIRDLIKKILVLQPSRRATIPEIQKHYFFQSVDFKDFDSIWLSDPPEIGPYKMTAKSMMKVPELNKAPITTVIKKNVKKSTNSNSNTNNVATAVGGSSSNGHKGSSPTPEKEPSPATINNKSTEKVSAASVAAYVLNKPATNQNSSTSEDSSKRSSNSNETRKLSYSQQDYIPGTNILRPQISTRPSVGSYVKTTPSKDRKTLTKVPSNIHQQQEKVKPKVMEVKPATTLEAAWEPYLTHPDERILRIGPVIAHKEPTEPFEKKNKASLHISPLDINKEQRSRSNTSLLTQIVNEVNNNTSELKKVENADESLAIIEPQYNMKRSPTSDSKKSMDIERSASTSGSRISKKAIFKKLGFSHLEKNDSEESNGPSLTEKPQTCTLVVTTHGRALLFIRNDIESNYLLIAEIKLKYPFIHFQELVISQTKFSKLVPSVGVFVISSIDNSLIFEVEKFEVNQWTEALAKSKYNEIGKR

`Cc1[nH]nc2ccc(-c3cc(OC[C@@H](N)Cc4ccccc4)cnc3-c3ccoc3)cc12`: the “MIB bead binding (log2)” value with ATG1 (0.1 µM) is -0.123; with ATG1 (1 µM) it was -0.147; with ATG1 (10 µM) it was -0.524; with PKC1 (0.1 µM), -0.235; in the experiment with PKC1 (1 µM) it was 0.00546; with PKC1 (10 µM), -0.233. Further, the “MIB bead binding (log2)” value in the experiment with PKH2 (0.1 µM) was -0.165; with PKH2 (1 µM), -0.0865; in the experiment with PKH2 (10 µM), -0.756.

These data come from the supplement of paper PMC11741263, “Chemoproteomic Profiling of C. albicans for Characterization of Anti-fungal Kinase Inhibitors” (bioRxiv, 2025).
